Screening data (PubChem BioAssay)
Wnt act: activates Wnt/beta-catenin signaling in a reporter cell assay; activator, plate reader; AID 743398; activation, % at 9.35 µM; hit rate 1.2% among 300,000; in the data active = activation above about 30%, passing the limit was not always enough; inconclusive = no clear call, values can overlap the other calls;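 note: 0% = neutral control wells and 100% = positive control wells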
MITF TRPM1 HTS: increases MITF-driven TRPM1 promoter luciferase signal | SK-MEL-5 TRPM1-promoter luciferase, 24 h; % of positive control, neutral wells = 0 | activation, % at 12.5 µM | hit rate 0.75% among 300,000 | AID 588334;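 active = mean activation of at least 80% with every replicate also reaching 80%; inconclusive = mean reaches 80% but some replicate falls short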;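 note: 0% = neutral control wells and 100% = parthenolide positive control wells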
INS-1E GSIS act: primary screen for activators of insulin secretion dependent on glucose, INS-1E cells, GLuc reporter luminescence. AID 743287. hit rate 0.61% among 370,000. INS-1E GLuc reporter insulin secretion, 2-3 h. activation, % at 16.6 µM;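 active = lowest replicate activation of at least 40%, so every replicate reaches that level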;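 note: 0% = median of neutral control wells and 100% = median of IBMX positive control wells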
CFTR F508del cor: correctors of CFTR F508del function in bronchial epithelial cells. CFBE cells, YFP halide quenching; stimulated with forskolin plus potentiator P3; % fluorescence drop versus neutral controls. activity (quench increase), % at 7.58 µM. hit rate 0.36% among 350,000. AID 720511;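 active = mean added fluorescence quench of at least 8% versus neutral control, with both replicates also reaching 8%; inconclusive = only one of the mean or replicate conditions met; inactive = mean below 8% and not both replicates reaching 8%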;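 note: cells transiently co-express mutant CFTR-F508del with the halide-sensitive YFP; corrector assay measuring rescue of mutant channel to the surface after 24 h compound exposure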
Env fusion inh: blocks HIV Env-driven cell-cell fusion; AID 651610; HeLa-JRFL Env/CEM21 cell fusion, luciferase; hit rate 1.1% among 360,000; inhibition, % at 12.3 µM;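 active = mean replicate inhibition score of at least 50 and every replicate individually at or above 50; inconclusive = only one of the two criteria met; inactive = mean below 50 and not all replicates reaching 50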;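 note: 0% = plate neutral controls and 100% = maraviroc near 300 nM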
* marks the source's active call; other numbers are inactive results; ? = inconclusive; / = not tested or not shown; [ ] = another dose, or the depositor's remark. This is a sample that favours compounds with a hit; in the whole collection about 2.7% have one here.

SMILES | Wnt act | MITF TRPM1 HTS | INS-1E GSIS act | CFTR F508del cor | Env fusion inh
Cc1cccc(C)c1OCc1nc2ccccc2[nH]1 | -2 | 6 | -20 | / | -9
CN1C[C@H](O)COC[C@@H]2O[C@H](CC(=O)NC3CCCC3)CC[C@H]21 | / | / | 15 | 0 | /
N#C/C(=C\c1c(N2CCN(c3ccccc3)CC2)nc2ccccn2c1=O)C(N)=O | -1 | / | 11 | -2 | 9
CCC(=O)N1[C@@H]2c3ccc(-c4ccncc4)c(=O)n3C[C@@H]2[C@@H](CO)[C@@H]1C(=O)Nc1ccccc1 | / | / | 10 | -2 | /
C[C@@H]1CN([C@@H](C)CO)C(=O)c2cc(NS(=O)(=O)c3ccccc3)ccc2O[C@@H]1CN(C)CC1CCCCC1 | / | / | 2 | 0 | -7[16.7 µM]
C[C@H]1CN([C@@H](C)CO)C(=O)c2cc(NS(=O)(=O)c3cccs3)ccc2O[C@@H]1CN(C)Cc1ccc(Cl)c(Cl)c1 | / | / | -16 | -1 | 17[16.7 µM]
C[C@H]1CNC(=O)c2c(C(=O)Nc3ccc(CNC(=O)OC(C)(C)C)cc3)ncn21 | -2 | / | -9 | 12* | ?
CCCCNC(=S)N/N=C/C1=CCC2CC1C2(C)C (stereo not drawn) | -5 | 7 | -14 | / | 84*
CCc1ccc(C(=O)COC(=O)c2ccccc2OC)cc1 | 50* | 87* | / | -2 | -15
CCn1c(=NC(=O)CS(=O)(=O)c2ccc(C)cc2)sc2cccc(OC)c21 | -9 | 2 | -40 | -1 | 75*
Cc1nc(-c2ccc(NC(=O)c3ccccc3C)cc2)cs1 | -1 | 60 | -4 | 0 | -98
CCOC(=O)c1sc(Nc2ccccc2Cl)nc1C | 39* | 49 | -6 | 1 | -60
CC(=O)c1ccccc1NC(=O)COC(=O)c1c(C)nn(-c2ccccc2)c1C | 42* | 29 | -13 | -2 | -7
Cc1ccc(N=Cc2sc(O)c3ccccc23)cc1 | 84* | / | / | / | -305
COc1ccc(NC(=O)Nc2ccc3c(c2)C(=O)N([C@H](C)CO)C[C@H](C)[C@H](CN(C)Cc2ccc(C(F)(F)F)cc2)OCCCC[C@H](C)O3)cc1 | / | / | -8 | 0 | 64*[16.7 µM]
COc1ccc(NC(=O)CSc2ccc(-c3ccccn3)nn2)cc1OC | -4 | 3 | -3 | -2 | /
COc1ccc(/C(C)=N/Nc2nncc3ccccc23)cc1 | 37* | 109* | 38 | 2 | -101
CC(=O)Nc1nc2ccc(-c3nc4ccccc4o3)cc2s1 | 79* | 18 | / | / | -130
CCC1CCCCN1S(=O)(=O)c1ccc(NC(=O)C2CC(=O)N(C(C)(C)C)C2)cc1 (stereo not drawn) | 33* | 48 | 8 | -4 | /
COC(=O)c1cnn(-c2nc(-c3ccccc3)cs2)c1N | 12 | 66 | 45* | 0 | -58
CCOc1ccccc1OCCC(=O)NNC(=O)Cn1nc(C)cc1C | 2 | -4 | 53* | -2 | -15
Cc1ccc(NC(=O)/C=C/c2ccc3c(c2)OCO3)nc1 | 30* | ? | / | / | -64
CO[C@@H]1CN(C)C(=O)c2ccc(NC(C)=O)cc2OC[C@H](C)N(Cc2cncnc2)C[C@H]1C | / | / | 17 | 0 | -3[16.7 µM]
CC1(C(=O)NCc2cccc3ccccc23)CCN1Cc1ccc(OC(F)(F)F)cc1 (stereo not drawn) | -2 | / | 203* | 3 | 35
Cc1ccc(S(=O)(=O)Nc2cccc3c2O[C@H](CN(C)S(=O)(=O)c2ccc(C)cc2)[C@H](C)CN([C@H](C)CO)C3=O)cc1 | / | / | -5 | 1 | 4[16.7 µM]
SMILES | Wnt act | MITF TRPM1 HTS | INS-1E GSIS act | CFTR F508del cor | Env fusion inh
O=S(=O)(c1ccc(Cl)s1)N1CCCc2cccc(O)c21 | 39* | / | / | / | -157
COc1cc(/C=N/NC(=S)NCc2ccccc2)ccc1OCC#N | / | 9 | 117* | / | 14
CC(=NNC(=S)N1CC2CCC(CC2)C1)c1ccccn1 | -2 | / | / | 6 | 9
N#C[C@H]1[C@@H](c2ccc(-c3cccc(F)c3)cc2)[C@H](CO)N1C(=O)NC1CCCC1 | / | / | -17 | 0 | 9[16.7 µM]
O=C(Nc1cnc2ccccc2c1)N1CCOCC1 | / | 27 | / | / | /
COc1ccccc1N1CCN(CCOc2c(OC)cccc2OC)CC1 | / | / | / | / | 63*
CN1CC(c2ccccc2)C2(SC(=S)N(Cc3ccco3)C2=O)C12C(=O)Nc1ccccc12 (stereo not drawn) | / | -10 | / | / | 77*
O=C(C[C@@H]1CC[C@@H]2[C@H](COC[C@@H](O)CN2C(=O)C2CC2)O1)NCc1ccncc1 | / | / | 16 | -1 | /
CC1(Cc2ccc(C(F)(F)F)o2)C(=O)Nc2cc(-c3ccc(F)cc3F)ccc21 (stereo not drawn) | -2 | / | -18 | 1 | 62*
O=C(c1ccc(-c2ccccc2)cc1)c1ccccc1C(=O)N1CCOCC1 | / | 8 | / | / | -7
COc1ccc(C2=Nn3c(nnc3-c3ccccc3F)SC2)cc1OC1CCCC1 | 36* | 3 | 55 | 13* | -79
NC(=O)c1c(NC(=O)c2ccc([N+](=O)[O-])o2)sc2c1CCCC2 | 2 | -61 | -8 | -3 | 0
CC(C)c1c(C(=O)N/N=C/c2cccc3ccccc23)nnn1-c1nonc1N | -1 | -16 | 75* | 2 | 12
O=C(NCc1cc(Cl)cc(Cl)c1)c1ccc2nc([C@@H]3O[C@H](CO)[C@@H](O)[C@H]3O)[nH]c2c1 | 0 | / | 56* | -3 | 6
CN(C[C@H]1[C@H](c2ccccc2)[C@@H](CO)N1CC1CC1)C(=O)c1ccccc1 | / | / | 2 | 1 | /
CCCC#Cc1ccc([C@H]2[C@@H](CO)N3CCCCN(S(=O)(=O)c4ccccc4C)C[C@@H]23)cc1 | / | / | -7 | 1 | /
CCOC(=O)C1=C(C(=O)OCC)C2N(Cc3ccc(C(F)(F)F)cc3)c3ccccc3[C@@]23C[C@@H](C(=O)OC)N(S(=O)(=O)c2cccs2)C3=N1 (stereo partly drawn) | -1 | / | / | -1 | ?
CO[C@H]1CN(C)C(=O)c2cc(NC(=O)C3CC3)ccc2OC[C@H](C)N(CC2CCOCC2)C[C@@H]1C | / | / | 0 | 0 | /
Cc1ccc(CNC(=O)COC(=O)c2ccc(S(=O)(=O)N(C)C)cc2)cc1 | -19 | 16 | 9 | 8.1* | -2
O=C(N[C@@H]1CC[C@@H](CCNS(=O)(=O)Cc2ccccc2)O[C@H]1CO)c1cnccn1 | / | / | 5 | 3 | 2[16.7 µM]
CC(C)c1nc2oc3c(NCC4CCCO4)ncnc3c2c2c1COC(C)(C)C2 (stereo not drawn) | / | -4 | / | / | 27
C[C@@H]1CN([C@@H](C)CO)C(=O)Cc2cc(NS(=O)(=O)c3cccs3)ccc2O[C@H]1CN(C)Cc1ccc(C(F)(F)F)cc1 | / | / | -19 | 2 | 78*[16.7 µM]
Cc1ccc(SCC(=O)NC(=O)NCCC(C)C)c(C)c1 | 41* | 7 | -10 | 0 | 17
C/C(=N\OCc1ccc(C#N)cc1)c1ccccc1 | 0 | 88* | -17 | 4 | -85
Cc1nn(C)c2ncc(C(=O)c3ccccc3O)cc12 | -2 | -3 | 20 | 2 | 7
